The list is not random: actives were taken first. Their share in the collection is about 10%.
JMJD2A Tudor: inhibitors of human JMJD2A Tudor domain; O75164; AlphaScreen JMJD2A-Tudor / H3K4me3 peptide binding; Potency, µM (series often up to 114 µM), without a hit: at the highest dose activity change, negative = inhibition, usual class: inhibitors; 390,000 compounds, 4.4% hits; AID 504339; also: potency is read from the fitted curve at half-maximal effect; % is scaled to controls: 0 for no effect and ±100 for the full control effect; nearly all actives have a fitted effect of over 50% in size
Six1-Eya2 blk: blocks human Six1 binding to Eya2 | Q15475+O00167 | AlphaScreen GST-Six1/His-Eya2 binding, biochemical; hits give low values | activity change, % (no concentration beside the values) | 360,000 compounds, 0.56% hits | AID 651725; in the data active = activity change below about -65%; inconclusive = mostly about -30% to -63%; also: % is scaled to controls: 0 for no effect and ±100 for the full control effect
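Compounds are tested against tagged Six1 and Eya2 proteins bridged by glutathione donor and nickel acceptor beads; after a one-hour incubation at 37 °C without light, AlphaScreen emission is recorded.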
HP1b binding inh: inhibitors of HP1-beta chromodomain binding to methylated histone tails; Potency, µM (highest dose often 114 µM), inactives show at the top dose activity change, negative = inhibition, hits mostly inhibitors; AID 540317; AlphaScreen HP1-beta / biotin-H3K9me3 peptide binding; 390,000 compounds, 0.56% hits; P83916; also: potency is read from the fitted curve at half-maximal effect; nearly all actives have a fitted effect of over 70% in size
Target sequence (P83916 whole entry, looked up): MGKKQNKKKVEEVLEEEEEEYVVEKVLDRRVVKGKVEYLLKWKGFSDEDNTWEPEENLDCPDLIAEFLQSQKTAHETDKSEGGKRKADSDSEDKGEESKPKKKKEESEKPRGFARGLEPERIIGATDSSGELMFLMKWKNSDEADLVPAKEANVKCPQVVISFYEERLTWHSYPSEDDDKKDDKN
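Compound inhibition of the preformed complex between 50 nM HP1-beta and 50 nM biotinylated H3K9me3 peptide was read by AlphaScreen. Buffer was PBS pH 7.4 with 0.01% Tween-20. Incubations ran 30 min at room temperature, with 10 ug/mL donor/acceptor beads.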
CtBP-E1A blk: inhibitors of CtBP/E1A interaction; AlphaScreen GST-E1A/His-CtBP binding, 1536-well; hits give low values; AID 651724; 340,000 compounds, 0.49% hits; activity change, % (no concentration beside the values); in the data active = activity change below about -65%; inconclusive = mostly about -30% to -63%; also: % is scaled to controls: 0 for no effect and ±100 for the full control effect
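Steps: dispense buffer (Tris pH 8.0, NaCl 300 mM, TCEP 1 mM, BSA, Tween 20); add 5X protein mix (GST-E1A, His-CtBP, 125 nM each); pin 23 nL compound; 2 h at 37 °C, dark; add 5X beads (50 ug/mL); 1 h; read.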
G9a inh: inhibitors of human histone lysine methyltransferase G9a; Q96KQ7; G9a H3K9 monomethylation, AlphaScreen, 2 h; Potency, µM (highest dose often 102 µM), inactives show top-dose activity, negative = inhibition, actives largely listed as inhibitors; 350,000 compounds, 8.8% hits; AID 504332; also: potency is read from the fitted curve at half-maximal effect; % is scaled to controls: 0 for no effect and ±100 for the full control effect; nearly all actives have a fitted effect of over 75% in size
Target sequence (Q96KQ7 913-1193 limits assumed): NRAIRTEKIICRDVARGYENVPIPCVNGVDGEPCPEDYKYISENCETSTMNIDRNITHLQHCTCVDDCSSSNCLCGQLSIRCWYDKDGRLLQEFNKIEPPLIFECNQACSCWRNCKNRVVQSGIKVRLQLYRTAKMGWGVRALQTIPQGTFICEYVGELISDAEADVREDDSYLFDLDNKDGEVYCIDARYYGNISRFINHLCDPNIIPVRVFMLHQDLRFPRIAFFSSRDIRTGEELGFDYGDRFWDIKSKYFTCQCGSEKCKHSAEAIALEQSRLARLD
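AlphaScreen read-out: biotin-H3K9 peptide (500 nM) methylation by 20 nM enzyme with 20 uM SAM, 2 h at room temperature after 15 min compound preincubation; anti-monomethyl H3K9 antibody plus donor/acceptor beads, 10 min dark.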
BAZ2B block: blocks human BAZ2B; Q9UIF8; AlphaScreen BAZ2B-H3K14Ac peptide displacement; Potency, µM (series often up to 114 µM), inactives show at the highest dose activity change, negative = inhibition, most hits filed as inhibitors; 360,000 compounds, 4.4% hits; also: potency is read from the fitted curve at half-maximal effect; % is scaled to controls: 0 for no effect and ±100 for the full control effect; nearly all actives have a fitted effect of over 60% in size
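BAZ2B (50 nM) with biotin-H3(5-23)K14Ac peptide (50 nM) in PBS pH 7.4, 0.01% Tween-20, preformed 30 min, then compound 30 min at room temperature; top concentration 110uM. AlphaScreen streptavidin donor/nickel chelate acceptor beads (10 ug/mL final), 20 min dark, signal read.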
* marks the source's active call; other numbers are inactive results; [ ] = remark or other dose. Unless noted, calls follow the shape of the dose curve; as a rule, active = well fitted inhibition curve with a large enough effect; inconclusive = small, poorly fitted or top-dose-only effect; inactive = no such curve, though single readings can be large or run the other way.

`Cc1ccc(/C=N/Nc2ccc(C(=O)O)cc2)s1` gave JMJD2A Tudor -32.1%, Six1-Eya2 blk -1.1, HP1b binding inh -7.6%, CtBP-E1A blk -8.4, G9a inh 14.1µM* and BAZ2B block inconclusive.
Screening O=C(COc1ccccc1)NCc1n[nH]c(=S)n1-c1ccccc1 returned JMJD2A Tudor 8.91µM*, Six1-Eya2 blk 5.1, HP1b binding inh 39.5%, CtBP-E1A blk -2.5, G9a inh 20µM* and BAZ2B block -17.9%.
COc1ccc(C(CC(=O)O)NC(=O)COc2ccccc2)cc1OC (stereo not drawn) was read as JMJD2A Tudor -6.9%, Six1-Eya2 blk 4.4, HP1b binding inh 12.8%, CtBP-E1A blk 4.9, G9a inh 79.4µM* and BAZ2B block -0.2%.
`C[C@H](NC(=O)c1nc[nH]c1C(=O)NCCCCCN)C(=O)OCc1ccccc1` gave JMJD2A Tudor 44.7µM*, Six1-Eya2 blk 0.3, HP1b binding inh 26.0%, CtBP-E1A blk 1.8, G9a inh -10.2%[2.33 µM] and BAZ2B block 50.1µM*.
`Cc1ccc(/C=N/NC(=O)c2ccncc2)cc1` gave JMJD2A Tudor -12.3%, Six1-Eya2 blk 7.2, HP1b binding inh 30.7%, CtBP-E1A blk 6.5 and BAZ2B block 6.6%.
COc1cccc(NC(=O)CN(C)C(=O)c2ccccc2OCc2c(C)noc2C)c1 was read as JMJD2A Tudor -7.8%, Six1-Eya2 blk 3.8, HP1b binding inh 8.9%, CtBP-E1A blk -5.3, G9a inh 7.94µM* and BAZ2B block 10.1%.
For CC(C)(C)OC(=O)CC[C@@H](C(=O)N1CCN(C(=O)OC(C)(C)C)CC1)n1cc(C(Cc2ccc(O)cc2)NC(=O)OC(C)(C)C)nn1 (stereo partly drawn) the results were JMJD2A Tudor -19.7%, Six1-Eya2 blk -2.8, HP1b binding inh 22.3%, CtBP-E1A blk 0.7, G9a inh 9.5%[12.7 µM] and BAZ2B block -3.9%.
CCN(CC)CC(O)Cn1c(C)c(-c2ccccc2)c2cc([N+](=O)[O-])ccc21 (stereo not drawn) was read as JMJD2A Tudor inconclusive, Six1-Eya2 blk -9.4, HP1b binding inh -12.4%, CtBP-E1A blk -13.2, G9a inh 44.7µM* and BAZ2B block inconclusive.
CCOc1ccc(CCNC(=O)CN2N=C(c3ccccc3)CCC2=O)cc1OCC was read as JMJD2A Tudor -15.0%, HP1b binding inh 42.3%, G9a inh 6.0%[59 µM] and BAZ2B block -2.6%.
Screening CCOc1ccc(NC(=O)CN2CCN(CC(=O)Nc3ccc(N(CC)CC)cc3)CC2)cc1 returned JMJD2A Tudor -6.4%, HP1b binding inh 20.0%[57 µM], G9a inh inconclusive and BAZ2B block -2.0%.
`O=C(O)c1ccc2cccnc2n1` gave JMJD2A Tudor 7.08µM*, Six1-Eya2 blk -16.3, HP1b binding inh inconclusive, CtBP-E1A blk -4.6, G9a inh 35.5µM* and BAZ2B block 28.2µM*.
Screening COc1ccc2[nH]c(=O)c(C(=O)O)cc2c1 returned JMJD2A Tudor 8.9%, Six1-Eya2 blk 6.3, HP1b binding inh -3.4%, CtBP-E1A blk -1.4, G9a inh -21.3% and BAZ2B block -15.7%.
`COc1cc(C(=O)Nc2c(C(=O)O)[nH]c3ccccc23)cc(OC)c1OC` gave JMJD2A Tudor -13.5%, Six1-Eya2 blk -7.6, HP1b binding inh 23.0%, CtBP-E1A blk -9.4, G9a inh 15.8µM* and BAZ2B block -10.7%.
Screening C=Cc1cc(F)c(S(=O)(=O)N2CCN(S(=O)(=O)c3ccc4c(c3)OCCO4)CC2)cc1F returned JMJD2A Tudor -7.5%.
Screening CCOC(=O)c1ccc(N(C(=O)c2ccco2)C(C(=O)NC2CCCCC2)c2ccncc2)cc1 (stereo not drawn) returned JMJD2A Tudor -6.7%, Six1-Eya2 blk 0.5, HP1b binding inh 20.7%, CtBP-E1A blk -14.5, G9a inh inconclusive and BAZ2B block 5.4%.
For CN(C)c1ccc(NC(=O)c2cccc(C(=O)Nc3ccc(N(C)C)cc3)n2)cc1 the results were JMJD2A Tudor 15.8µM*, Six1-Eya2 blk inconclusive, HP1b binding inh 39.8µM*, CtBP-E1A blk inconclusive, G9a inh 3.16µM* and BAZ2B block 7.94µM*.
`COc1ccc(N2C(=O)CC(Sc3nc4ccccc4s3)C2=O)cc1` (stereo not drawn) gave JMJD2A Tudor -2.7%, Six1-Eya2 blk 0.5, HP1b binding inh 41.5%, CtBP-E1A blk 6.5, G9a inh 25.1µM* and BAZ2B block -20.9%.

Screens deposited in PubChem BioAssay by National Center for Advancing Translational Sciences (NCATS).
